Measured values as given in the supplement of paper PMC6522484.
Values joined by “and” are separate entries in the source; they are usually repeats but may differ in a detail not shown here. Equal entries are not always repeated. ± gives the standard deviation of the averaged measurements.

How the values were obtained:
DLD1 [1] = test: cell viability (CellTiter-Glo) relative to plate median (fraction of plate median); higher = more viable cells; conditions: 5 µM; treatment time 24 h; reporter: 7TFP
Summary of the method: (§1)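 Library compounds were added at a final concentration of 5 µM for 24 h to colorectal cancer cells stably transduced with a lentiviral TCF/Wnt firefly luciferase reporter. Reported values are firefly luciferase or CellTiterGlo luminescence, normalised per well to the plate median. Each value averages two independent replicates.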

HCT116 = test: as above; conditions: 5 µM; treatment time 24 h; reporter: TCF4/Wnt
Summary of the method: as §1

SW480 [2] = test: as above; conditions: 5 µM; treatment time 24 h; reporter: 7TFP
Summary of the method: as §1

DLD1 [3] = test: TCF/Wnt firefly luciferase reporter signal relative to plate median (fraction of plate median); higher = higher Wnt reporter signal; conditions: 5 µM; treatment time 24 h; reporter: 7TFP
Summary of the method: as §1

SW480 [4] = test: as above; conditions: 5 µM; treatment time 24 h; reporter: 7TFP
Summary of the method: as §1

O=C1c2ccccc2C(=O)c2c1ccc(O)c2O
cell viability (DLD1 [1]): 1.01 ± 0.074
cell viability (HCT116): 1.05 ± 0.13
cell viability (SW480 [2]): 0.983 ± 0.053
TCF/Wnt firefly luciferase reporter signal (DLD1 [3]): 1.09 ± 0.11
TCF/Wnt firefly luciferase reporter signal (SW480 [4]): 1.1 ± 0.13

O=c1c(O)cccc2cc(O)c(O)c(O)c12
cell viability (DLD1 [1]): 1.06 ± 0.057
cell viability (HCT116): 0.914 ± 0.056
cell viability (SW480 [2]): 1.01 ± 0.037
TCF/Wnt firefly luciferase reporter signal (DLD1 [3]): 1.04 ± 0.014
TCF/Wnt firefly luciferase reporter signal (SW480 [4]): 0.944 ± 0.094

NCCc1ccc(O)c(O)c1
cell viability (DLD1 [1]): 0.922 and 1
cell viability (HCT116): 1.05 and 1.1
cell viability (SW480 [2]): 0.998 and 0.98
TCF/Wnt firefly luciferase reporter signal (DLD1 [3]): 1.01 and 1.02
TCF/Wnt firefly luciferase reporter signal (SW480 [4]): 0.963 and 0.967
